Assay [1] in a line: viability loss in pontine glioma line – cell-based, SU-DIPG-XXV, MIPE5.0, CellTiter-Glo, qHTS, dose response (AID 1347065; cut-off not given, nearly all actives have AC50 up to about 26 µM;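 further: cells exposed to compound for 48 hours before ATP readout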). The following applies: CellTiter-Glo ATP luminescence.
Assay [2] can be described thus: JHH-DIPG-1 glioma cell viability, MIPE5.0 library, CellTiter-Glo luminescence, qHTS (AID 1347067; cut-off not given, nearly all actives have AC50 up to about 26 µM;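 further: cells exposed to compound for 48 hours before readout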). The settings on record: JHH-DIPG-1 glioma viability, CellTiter-Glo ATP luminescence. For orientation: ATP-based viability assays read luminescence as a measure of living cells.
The nature of assay [3]: growth inhibition of DIPG cells – cell-based, MIPE5.0 library, qHTS (AID 1347068; cut-off not given, nearly all actives have IC50 up to about 30 µM;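 on IC50: cells exposed to compound for 48 hours before viability readout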). The settings on record: SU-DIPG-XXV viability. Background: qHTS replaces the single test concentration by a dilution series.
The nature of assay [4]: viability loss in pontine glioma line – cell-based, SU-DIPG-XIII, MIPE4.0, CellTiter-Glo, qHTS, dose response (AID 1347061; cut-off not given, nearly all actives have AC50 up to about 37 µM;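 further: cells exposed to compound for 48 hours before readout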). The settings on record: CellTiter-Glo ATP luminescence.
Assay [5] is described as follows: growth inhibition of DIPG cells – cell-based, MIPE4.0 library, CellTiter-Glo luminescence, qHTS (AID 1347066; cut-off not given, nearly all actives have AC50 up to about 30 µM;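 further: cells exposed to compound for 48 hours before readout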). The settings on record: SU-DIPG-VI viability, CellTiter-Glo ATP luminescence.
Assay [6] concerns the target Mitogen-activated protein kinase 7 (Homo sapiens) (UniProt Q13164). The experiment in a line: Gal4-ERK5 driven luciferase induction – cell-based, HTS, primary screen (AID 1508626;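 active means luciferase signal above three times the same-plate solvent-only control wells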;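 further: luciferase driven by Gal4-ERK5 fusion binding five Gal4 sites before minimal TATA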). The following applies: HeLa Gal4-ERK5 transactivation, 18 h, at 5 µM, stronger effect = higher value.
Assay [7] is described as follows: viability loss in pontine glioma line – cell-based, SU-DIPG-XVII, MIPE5.0, CellTiter-Glo, qHTS, dose response (AID 1347060; cut-off not given, nearly all actives have AC50 up to about 26 µM;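 on AC50: cells exposed to compound for 48 hours before viability readout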). The settings on record: CellTiter-Glo ATP luminescence.
Assay [8] is described as follows: chitosan synthesis blockers in C. neoformans – flow cytometry, Cibacron Brilliant Red staining (AID 1347148).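 Further: compound exposure lasted three days at 37 degrees C.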 The following applies: Cryptococcus neoformans chitosan, stronger effect = lower value; at 10 µM unless noted. A general note: Flow cytometry measures light scatter and fluorescence of single cells or particles in a stream.
Assay [9] can be described thus: viability loss in pontine glioma line – cell-based, SU-DIPG-XIII, MIPE5.0, CellTiter-Glo, qHTS, dose response (AID 1347064; cut-off not given, nearly all actives have AC50 up to about 23 µM). The following applies: CellTiter-Glo ATP luminescence.
Assay [10] addresses ATP-dependent translocase ABCB1 (Homo sapiens) (UniProt P08183). The experiment in a line: P-glycoprotein substrate transport blockade – cell-based (AID 377; in the data active means fluorescence slope change above about 50%). The following applies: MDR1-expressing cells, fluorescent substrate accumulation slope; stronger effect = higher value; concentration not given here.
Assay [11] is described as follows: compounds altering viability of human ES cells (AID 493140).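 Further: cells exposed to compounds for four days before counting.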 The settings on record: human embryonic stem cell survival screen; stronger effect = higher value.
Assay [12] is described as follows: blockers of polyQ-driven CASP3 activation – cell-based (AID 1583). The settings on record: polyglutamine-induced caspase-3 activation, cell assay; stronger effect = higher value;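 tested at 10 µM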.
Assay [13] can be described thus: yeast 75Q aggregation reduction – 75Q-TubU reporter (AID 1593). The settings on record: Yeast 75Q polyglutamine aggregation reporter.
Assay [14] is described as follows: restoration of touch response, mutant HTT neurons – whole organism, C. elegans mechanosensory neurons, N-terminal huntingtin (AID 1599). The settings on record: C. elegans polyQ-huntingtin mechanosensory neurons, stronger effect = higher value.
Assay [15] can be described thus: blockers of cytochrome c efflux from mitochondria – biochemical, purified mitochondria (AID 1603).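 Further: mouse liver mitochondria challenged with calcium chloride; signal normalized to the plate average as 100%.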 The settings on record: stronger effect = lower value.
Assay [16] in a line: polyglutamine aggregate formation blockers (AID 1604). The following applies: polyglutamine-induced protein aggregation inhibition assay; stronger effect = higher value; tested at 2.5 µM.
Assay [17] is described as follows: glutamate transport activators, MN-1 cells, MN-1 cell line (AID 1612).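 Further: tested at 1 µM final; 0% = mean of DMSO vehicle wells on each plate; positive means more glutamate uptake than control and negative means less.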 The settings on record: MN-1 motor neuron cells, stronger effect = higher value.
Assay [18] is described as follows: GFP-Q80 aggregate reduction, neuronal-like cells, cell-based, NGF-treated PC12, GFPQ80 (AID 1614).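 Further: lower means fewer inclusions and 0 means no inclusions at all.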 The settings on record: PC12 NGF-treated GFP-polyQ80 inclusion reduction.
The nature of assay [19]: 75Q-TubH aggregate inhibition, S. cerevisiae, yeast (AID 1616). The following applies: S. cerevisiae 75Q-TubH polyglutamine aggregation suppression; stronger effect = higher value.

The values that follow come from PubChem BioAssay.

Records with an inconclusive call do not appear. For some of these results: Potency and affinity values are given separately. The source made the active and inactive calls. Unless noted, how the calls were made is not given here.

Chain of Mitogen-activated protein kinase 7 (Homo sapiens) (Q13164 whole entry, looked up, the tested form may be a part): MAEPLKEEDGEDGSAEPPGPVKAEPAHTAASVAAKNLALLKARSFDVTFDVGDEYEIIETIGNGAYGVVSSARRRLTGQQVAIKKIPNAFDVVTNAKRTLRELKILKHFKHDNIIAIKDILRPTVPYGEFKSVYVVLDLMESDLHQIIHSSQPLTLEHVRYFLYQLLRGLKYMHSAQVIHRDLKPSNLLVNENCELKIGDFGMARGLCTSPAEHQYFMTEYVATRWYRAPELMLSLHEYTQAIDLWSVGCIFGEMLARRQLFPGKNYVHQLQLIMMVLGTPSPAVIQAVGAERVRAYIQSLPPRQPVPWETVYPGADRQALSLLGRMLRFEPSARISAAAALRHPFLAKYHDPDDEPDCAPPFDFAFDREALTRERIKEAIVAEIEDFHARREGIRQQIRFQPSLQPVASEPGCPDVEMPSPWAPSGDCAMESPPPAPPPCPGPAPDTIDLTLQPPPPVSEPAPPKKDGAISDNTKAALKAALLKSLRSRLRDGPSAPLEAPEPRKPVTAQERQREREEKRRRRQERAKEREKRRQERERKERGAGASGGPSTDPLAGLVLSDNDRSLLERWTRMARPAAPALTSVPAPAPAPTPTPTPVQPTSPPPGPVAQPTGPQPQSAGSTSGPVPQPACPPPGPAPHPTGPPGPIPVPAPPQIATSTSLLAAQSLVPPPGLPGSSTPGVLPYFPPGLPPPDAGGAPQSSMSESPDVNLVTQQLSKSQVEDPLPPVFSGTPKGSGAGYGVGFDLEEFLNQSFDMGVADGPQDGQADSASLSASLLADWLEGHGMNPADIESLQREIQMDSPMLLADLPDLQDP
Chain of ATP-dependent translocase ABCB1 (Homo sapiens) (P08183 whole entry, looked up): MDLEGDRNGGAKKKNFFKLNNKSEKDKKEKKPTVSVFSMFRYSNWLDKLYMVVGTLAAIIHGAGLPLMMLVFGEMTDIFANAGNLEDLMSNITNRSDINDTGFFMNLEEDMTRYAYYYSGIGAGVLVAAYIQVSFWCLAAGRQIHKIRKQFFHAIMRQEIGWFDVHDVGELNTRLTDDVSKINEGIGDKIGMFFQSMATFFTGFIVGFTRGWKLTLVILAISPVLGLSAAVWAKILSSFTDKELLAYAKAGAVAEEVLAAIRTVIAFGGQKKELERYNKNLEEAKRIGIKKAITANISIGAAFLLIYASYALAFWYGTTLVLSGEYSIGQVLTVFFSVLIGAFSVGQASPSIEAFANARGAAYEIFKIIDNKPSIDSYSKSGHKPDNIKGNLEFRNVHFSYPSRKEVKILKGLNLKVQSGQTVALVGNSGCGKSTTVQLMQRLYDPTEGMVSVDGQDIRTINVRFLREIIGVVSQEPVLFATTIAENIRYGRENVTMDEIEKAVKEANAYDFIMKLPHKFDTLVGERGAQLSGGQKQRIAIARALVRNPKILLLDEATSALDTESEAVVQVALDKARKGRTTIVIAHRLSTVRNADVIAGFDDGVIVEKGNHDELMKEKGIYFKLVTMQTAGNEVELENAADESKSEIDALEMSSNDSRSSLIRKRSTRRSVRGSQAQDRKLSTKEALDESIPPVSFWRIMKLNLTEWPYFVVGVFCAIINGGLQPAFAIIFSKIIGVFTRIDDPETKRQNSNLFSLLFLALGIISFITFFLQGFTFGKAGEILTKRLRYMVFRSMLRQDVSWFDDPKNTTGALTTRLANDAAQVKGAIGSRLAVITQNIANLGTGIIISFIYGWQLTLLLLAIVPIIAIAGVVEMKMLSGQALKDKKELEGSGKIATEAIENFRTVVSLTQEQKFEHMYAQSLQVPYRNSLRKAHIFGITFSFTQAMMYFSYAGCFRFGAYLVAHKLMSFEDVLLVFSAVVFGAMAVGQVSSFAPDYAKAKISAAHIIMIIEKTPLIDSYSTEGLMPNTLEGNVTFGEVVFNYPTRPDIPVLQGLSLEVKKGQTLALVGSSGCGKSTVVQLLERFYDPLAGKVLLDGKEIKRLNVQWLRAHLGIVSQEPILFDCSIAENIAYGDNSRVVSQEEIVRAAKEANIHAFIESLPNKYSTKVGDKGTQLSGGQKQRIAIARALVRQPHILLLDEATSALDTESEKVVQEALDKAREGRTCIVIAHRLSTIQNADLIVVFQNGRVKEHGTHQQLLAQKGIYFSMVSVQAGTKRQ

With `CC(O)(CS(=O)(=O)c1ccc(F)cc1)C(=O)Nc1ccc(C#N)c(C(F)(F)F)c1` (stereo not drawn), the outcome in [1], in assay [2] and in [3] was inactive.

For `CCOC(=O)c1cncn1[C@H](C)c1ccccc1`, the compound was classed as inactive in assay [4] and in assay [5]. Also, in assay [6], the luciferase signal was 52 AU (inactive).

Consider `C[C@]12CCC(=O)C=C1CC[C@@H]1[C@@H]2CC[C@@]2(C)[C@H]1CC[C@]2(C)O`, for which the outcome in assay [4] and in assay [5] was inactive.

For the compound `CC(C)[C@]12O[C@H]1[C@@H]1O[C@]13[C@]1(O[C@H]1C[C@H]1C4=C(CC[C@@]13C)C(=O)OC4)[C@@H]2O`, the AC50 (as a rule, the concentration at which the activity in the assay is half-maximal) is 186 nM (active) in [7], 209 nM (active) in [1] and 83.3 nM (active) in assay [2]. Moreover, the result in assay [4] was inactive. Further, the IC50 (commonly the concentration that gives 50% inhibition) in assay [3] is 186 nM (active). Also, the fold fluorescence in [8] was 4.23 [at 138.7 µM] (inactive).

On to `CC[C@@H](C(N)=O)N1CCCC1=O`, for which the compound was called inactive in assay [7], in assay [4], in assay [9], in assay [5] and in assay [3].

In the case of `Cc1ccc(-c2nc3ccc(C)cn3c2CC(=O)N(C)C)cc1`, the luciferase signal in [6] was 44 AU (inactive).

As to `COc1ccc2c(c1)C13CCCC[C@@H]1C(C2)N(C)CC3` (stereo partly drawn), the fluorescence slope change in [10] is 14.1% (inactive). In addition, in assay [11], the survival is 5.75 (inactive).

`CN=C1CN(O)C(c2ccccc2)=c2cc(Cl)ccc2=N1`: the inhibition (usually the relative decrease from the control value, in per cent) in assay [12] came to 6.92%. For the same compound, the score in assay [13] was determined as 1.19. Moreover, the rescue above control in [14] was -9.17. Further, the cytochrome c release ratio in assay [15] was 1.33. In addition, the inhibition of aggregation in assay [16] came out at 32%. For the same compound, the glutamate uptake change in assay [17] is -4.65%. In [18], this compound displayed an inclusion score of 2. The aggregation suppression score in assay [19] was determined as 1.55.

Take `O=C1Nc2ccc(Cl)cc2C(c2ccccc2Cl)=NC1O` (stereo not drawn): the inhibition in [12] was -16.4%. This compound also came in with a score in [13] of 0.78. The compound further displayed a rescue above control in assay [14] of -10.3. The cytochrome c release ratio in assay [15] was determined as 1.2. Moreover, the inhibition of aggregation in assay [16] amounted to 21.1%. In [17], the glutamate uptake change was -7.53%. The compound also displayed an aggregation suppression score in assay [19] of 0.626.

Regarding `CN1C(=O)CN=C(c2ccccc2)c2cc(Cl)ccc21`, the inhibition in assay [12] was -7.18%. The score in assay [13] was determined as 0.95. The same compound registered a rescue above control in assay [14] of 0.67. In assay [15], the cytochrome c release ratio came to 0.88. The inhibition of aggregation in assay [16] was determined as 26.5%. Moreover, the glutamate uptake change in assay [17] was -26.8%. In [18], this compound registered an inclusion score of 2. The aggregation suppression score in assay [19] came out at 0.718.

Take `CC[C@@H]1/C=C/C=C/C[C@H](C)[C@@H](O)[C@](C)(O)C(=O)[C@H](C)[C@@H](O)[C@H](C)C(=O)[C@H](C)[C@@H](O)[C@H](C)/C=C/C(=O)O[C@H]2[C@@H](C)[C@@H](CC1)O[C@@]1(CC[C@@H](C)[C@@H](C[C@H](C)O)O1)[C@@H]2C`: in assay [12], the inhibition was -0.04%. Moreover, the score in assay [13] was -0.11. The same compound gave a rescue above control in assay [14] of -7.82. For the same compound, the cytochrome c release ratio in assay [15] came out at 1.21. In assay [16], the inhibition of aggregation was -10.6%. In addition, the glutamate uptake change in assay [17] came out at 5.74%. The compound also came in with an aggregation suppression score in assay [19] of 0.0317. Besides, the fold fluorescence in assay [8] is 5.62 [at 63.2 µM] (inactive).

As to `NCCc1c[nH]c2ccc(O)cc12`, the fluorescence slope change in [10] was 73.4% (active). Further, the survival in assay [11] is 12.7 (inactive). Besides, the fold fluorescence in assay [8] is 4 [at 283.7 µM] (inactive).

As for `CCCN1CCC[C@@H]2Cc3[nH]ncc3C[C@H]21`, the survival in assay [11] is 16 (inactive).

On to `O=c1c(O)c(-c2ccc(O)c(O)c2)oc2c(O)c(O)cc(O)c12`, for which, in [6], the luciferase signal was 48 AU (inactive).
